The values that follow come from PubChem BioAssay (EPA / NIEHS).

Inconclusive results are not listed. Calls of active or inactive are those of the source. The calls were made as follows: active = hit-call score of the fitted dose curve at least 0.9, where 1 is the maximum; inconclusive = response in the unintended direction; inactive = score below 0.9.

Beta-2 adrenergic receptor (Homo sapiens), sequence (P07550 whole entry, looked up): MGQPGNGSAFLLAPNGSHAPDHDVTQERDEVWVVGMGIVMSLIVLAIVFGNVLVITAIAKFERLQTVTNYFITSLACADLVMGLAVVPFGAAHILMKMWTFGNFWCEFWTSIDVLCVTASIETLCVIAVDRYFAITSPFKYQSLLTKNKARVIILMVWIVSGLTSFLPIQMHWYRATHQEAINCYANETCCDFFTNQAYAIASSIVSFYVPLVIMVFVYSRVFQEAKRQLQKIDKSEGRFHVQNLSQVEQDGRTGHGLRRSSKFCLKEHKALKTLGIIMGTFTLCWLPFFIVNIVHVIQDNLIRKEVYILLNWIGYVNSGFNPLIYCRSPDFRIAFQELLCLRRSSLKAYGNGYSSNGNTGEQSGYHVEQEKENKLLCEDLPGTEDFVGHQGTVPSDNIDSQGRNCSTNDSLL
human Dopamine Receptor D2 (DRD2), DRD2 (gene 1813), sequence (P14416 whole entry, looked up): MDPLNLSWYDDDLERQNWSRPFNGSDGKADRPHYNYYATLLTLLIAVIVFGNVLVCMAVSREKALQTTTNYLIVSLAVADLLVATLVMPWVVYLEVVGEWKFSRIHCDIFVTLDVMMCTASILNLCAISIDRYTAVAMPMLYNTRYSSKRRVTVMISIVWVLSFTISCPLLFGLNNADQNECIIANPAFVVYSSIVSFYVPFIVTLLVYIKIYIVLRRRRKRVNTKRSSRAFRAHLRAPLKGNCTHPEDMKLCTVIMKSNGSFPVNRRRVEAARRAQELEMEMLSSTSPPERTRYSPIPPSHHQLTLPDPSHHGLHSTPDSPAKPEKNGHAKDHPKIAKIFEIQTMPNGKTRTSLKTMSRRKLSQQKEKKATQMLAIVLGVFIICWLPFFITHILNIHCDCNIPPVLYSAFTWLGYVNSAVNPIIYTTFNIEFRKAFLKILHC
Muscarinic acetylcholine receptor M3 (Homo sapiens), sequence (P20309 whole entry, looked up): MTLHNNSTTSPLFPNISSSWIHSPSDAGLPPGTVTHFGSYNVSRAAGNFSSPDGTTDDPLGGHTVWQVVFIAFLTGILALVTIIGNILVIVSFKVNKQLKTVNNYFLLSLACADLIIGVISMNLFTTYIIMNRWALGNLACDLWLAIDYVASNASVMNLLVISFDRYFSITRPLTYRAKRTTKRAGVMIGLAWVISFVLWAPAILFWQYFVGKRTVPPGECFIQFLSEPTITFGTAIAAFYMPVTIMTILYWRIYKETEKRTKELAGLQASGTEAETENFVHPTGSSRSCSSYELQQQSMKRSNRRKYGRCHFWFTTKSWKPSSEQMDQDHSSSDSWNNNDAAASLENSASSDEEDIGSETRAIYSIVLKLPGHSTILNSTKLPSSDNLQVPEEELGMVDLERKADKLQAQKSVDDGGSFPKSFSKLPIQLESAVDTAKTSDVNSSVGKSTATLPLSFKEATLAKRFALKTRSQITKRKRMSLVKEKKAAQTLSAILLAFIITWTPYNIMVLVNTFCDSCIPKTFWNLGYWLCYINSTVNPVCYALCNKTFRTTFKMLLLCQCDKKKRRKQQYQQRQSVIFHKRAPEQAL
D(1A) dopamine receptor (Homo sapiens), sequence (P21728 whole entry, looked up): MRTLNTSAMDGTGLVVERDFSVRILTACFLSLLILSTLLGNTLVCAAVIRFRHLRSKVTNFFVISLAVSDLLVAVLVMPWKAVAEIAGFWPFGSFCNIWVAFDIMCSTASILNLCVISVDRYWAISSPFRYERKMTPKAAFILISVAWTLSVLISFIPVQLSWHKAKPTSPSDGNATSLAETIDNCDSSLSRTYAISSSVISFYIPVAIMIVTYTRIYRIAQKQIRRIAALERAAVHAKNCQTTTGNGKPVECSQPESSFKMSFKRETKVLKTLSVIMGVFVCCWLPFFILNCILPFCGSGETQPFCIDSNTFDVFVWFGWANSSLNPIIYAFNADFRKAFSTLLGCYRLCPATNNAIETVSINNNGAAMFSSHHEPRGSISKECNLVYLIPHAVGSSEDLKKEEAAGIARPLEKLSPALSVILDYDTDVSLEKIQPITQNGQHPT
human Histamine 1 Receptor (H1), HRH1 (gene 3269), sequence (P35367 whole entry, looked up): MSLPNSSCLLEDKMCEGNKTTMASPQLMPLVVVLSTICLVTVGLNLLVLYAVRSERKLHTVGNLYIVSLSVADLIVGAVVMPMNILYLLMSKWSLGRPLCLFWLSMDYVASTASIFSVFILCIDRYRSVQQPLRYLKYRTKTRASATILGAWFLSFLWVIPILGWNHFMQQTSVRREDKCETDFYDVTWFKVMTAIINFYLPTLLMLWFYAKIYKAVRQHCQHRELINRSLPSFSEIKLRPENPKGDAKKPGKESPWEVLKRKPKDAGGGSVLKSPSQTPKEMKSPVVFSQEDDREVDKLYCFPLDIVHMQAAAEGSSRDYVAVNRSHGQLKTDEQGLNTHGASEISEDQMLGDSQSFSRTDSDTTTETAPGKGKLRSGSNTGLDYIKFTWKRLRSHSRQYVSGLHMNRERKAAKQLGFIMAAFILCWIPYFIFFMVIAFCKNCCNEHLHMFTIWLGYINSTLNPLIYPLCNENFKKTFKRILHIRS
human Dopamine Receptor D4.4 (DRD4.4), DRD4 (gene 1815), sequence (P21917 whole entry, looked up): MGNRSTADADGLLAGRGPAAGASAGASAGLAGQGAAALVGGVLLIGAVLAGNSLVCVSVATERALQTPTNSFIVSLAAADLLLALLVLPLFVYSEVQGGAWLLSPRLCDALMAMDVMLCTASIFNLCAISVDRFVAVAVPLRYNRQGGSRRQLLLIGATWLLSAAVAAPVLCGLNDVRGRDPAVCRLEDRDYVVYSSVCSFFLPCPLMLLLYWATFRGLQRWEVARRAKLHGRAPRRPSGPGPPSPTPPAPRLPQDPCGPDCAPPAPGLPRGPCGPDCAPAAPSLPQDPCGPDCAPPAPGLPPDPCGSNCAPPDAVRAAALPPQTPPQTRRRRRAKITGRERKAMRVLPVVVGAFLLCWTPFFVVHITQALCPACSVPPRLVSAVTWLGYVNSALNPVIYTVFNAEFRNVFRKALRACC
Muscarinic acetylcholine receptor M1 (Homo sapiens), sequence (P11229 whole entry, looked up): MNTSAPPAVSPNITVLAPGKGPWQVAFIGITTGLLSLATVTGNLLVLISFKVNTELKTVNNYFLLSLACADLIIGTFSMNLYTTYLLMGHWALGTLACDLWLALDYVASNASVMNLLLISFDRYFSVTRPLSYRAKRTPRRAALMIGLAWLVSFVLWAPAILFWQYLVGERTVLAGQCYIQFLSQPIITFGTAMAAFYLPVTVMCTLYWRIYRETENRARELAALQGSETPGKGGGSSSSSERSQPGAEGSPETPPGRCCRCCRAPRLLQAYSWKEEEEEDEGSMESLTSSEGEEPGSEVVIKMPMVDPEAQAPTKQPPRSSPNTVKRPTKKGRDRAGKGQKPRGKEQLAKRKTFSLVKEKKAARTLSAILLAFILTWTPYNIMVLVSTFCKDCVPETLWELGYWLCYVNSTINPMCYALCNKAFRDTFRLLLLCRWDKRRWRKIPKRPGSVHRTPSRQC

One experiment concerns the target Beta-2 adrenergic receptor (Homo sapiens) (UniProt P07550). As to the kind of experiment: NVS_GPCR_hAdrb2: NovaScreen (NVS) G Protein-Coupled Receptor Assay for human Adrenergic, Beta 2 Receptor (Adrb2) (AID 2283261). The essentials: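 Filter-based radioligand binding using receptor prepared from CHO cells, 1 h incubation, scintillation counting. Primary screen in duplicate at 25 uM, actives retested in concentration series; loss of binding relative to DMSO.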
`CN1CCN(c2ccccc2/C=C2\SCCN(c3ccc(Cl)c(Cl)c3)C2=O)CC1`: the AC50 is 0.199 µM (active).

As to `NC(=O)N(O)[C@@H]1C=C[C@H](Oc2cccc(Oc3ccc(F)cc3)c2)C1`, the call was inactive.

With `CCN(CC)CCNc1ccc(CNC=O)c2sc3ccc(OC)cc3c(=O)c12`, the AC50 is 28.3 µM (active).

Consider `CCCOc1sc(C(=O)N2CCC(c3cc(CN)ccc3F)CC2)c(C)c1Br`, for which the AC50 is 7.53 µM (active).

Regarding `CCCCCCCCCCCCc1ccccc1S(=O)(=O)O`, the AC50 was 21.7 µM (active).

The target of a further experiment is human Adrenergic, Beta 3 Receptor (Adrb3), ADRB3 (gene 155) (UniProt P13945). The experiment in a line: NVS_GPCR_hAdrb3: NovaScreen (NVS) G Protein-Coupled Receptor Assay for human Adrenergic, Beta 3 Receptor (Adrb3) (AID 2283262). The essentials: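 Membranes from SK-N-MC cells pretreated with isoproterenol and 8-bromo-cAMP were used in a radioligand competitive displacement binding assay. Binding was read by filter-based scintillation counting 1 hour after dosing. Primary screening was in duplicate at 25 uM, with concentration series in follow-up.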
human Adrenergic, Beta 3 Receptor (Adrb3), ADRB3 (gene 155), sequence (P13945 whole entry, looked up): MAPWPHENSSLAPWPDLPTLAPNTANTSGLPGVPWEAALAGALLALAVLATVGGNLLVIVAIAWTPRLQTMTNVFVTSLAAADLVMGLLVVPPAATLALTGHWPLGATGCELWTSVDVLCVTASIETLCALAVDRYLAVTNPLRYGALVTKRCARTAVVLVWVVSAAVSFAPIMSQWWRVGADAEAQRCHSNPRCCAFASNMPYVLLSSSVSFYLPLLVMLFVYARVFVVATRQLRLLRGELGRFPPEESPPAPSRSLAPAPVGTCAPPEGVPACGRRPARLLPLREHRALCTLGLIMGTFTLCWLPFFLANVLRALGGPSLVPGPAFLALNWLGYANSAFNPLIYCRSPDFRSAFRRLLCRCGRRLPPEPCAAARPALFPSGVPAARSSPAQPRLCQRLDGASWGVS
Take `NC(=O)N(O)[C@@H]1C=C[C@H](Oc2cccc(Oc3ccc(F)cc3)c2)C1`: the compound was called inactive.

For `CC(=O)NC1(c2cccc(F)c2)CCN(CC[C@@]2(c3ccc(Cl)c(Cl)c3)CN(c3ccccc3)C(=O)CO2)CC1`, the AC50 is 34.2 µM (active).

On to `CC(=O)CC(C)(C)O`, for which the result was inactive.

In the case of `CCCOc1sc(C(=O)N2CCC(c3cc(CN)ccc3F)CC2)c(C)c1Br`, the AC50 was 33.5 µM (active).

`CC[C@H](c1ccc(O)cc1)[C@@H](CC)c1ccc(O)cc1`: the outcome was inactive.

The next experiment addresses human Dopamine Receptor D4.4 (DRD4.4), DRD4 (gene 1815) (UniProt P21917). As to the kind of experiment: NVS_GPCR_hDRD4.4: NovaScreen (NVS) G Protein-Coupled Receptor Assay for human Dopamine Receptor D4.4 (DRD4.4) (AID 2283264). In short, it runs like this: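 Radioligand displacement on human DRD4.4 from CHO-derived membranes, 1 hour incubation, bound counts read by filtration and scintillation. Primary screen in duplicate at 25 uM; actives followed up in concentration series.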
`CCC(=C(c1ccc(O)cc1)c1ccc(OCCN(C)C)cc1)c1ccccc1`: the compound was classed as inactive.

`CC(=O)NC1(c2cccc(F)c2)CCN(CC[C@@]2(c3ccc(Cl)c(Cl)c3)CN(c3ccccc3)C(=O)CO2)CC1`: the AC50 is 13.2 µM (active).

Regarding `Cc1oc(-c2ccccc2)nc1CCOc1ccc(C[C@H](Nc2ccccc2C(=O)c2ccccc2)C(=O)O)cc1`, the call was inactive.

Consider `CCCOc1sc(C(=O)N2CCC(c3cc(CN)ccc3F)CC2)c(C)c1Br`, for which the AC50 was 16.9 µM (active).

With `CCCCCCCCCCCCc1ccccc1S(=O)(=O)O`, the AC50 is 9.01 µM (active).

As to `c1ccc2cc3c(ccc4ccccc43)cc2c1`, the AC50 is 35.5 µM (active).

In the case of `CC1=C(/C=C/C(C)=C/C=C/C(C)=C/C(=O)O)C(C)(C)CCC1`, the half-maximal activity concentration (AC50) is 1.8 µM (active).

Another experiment has as its target human Dopamine Receptor D2 (DRD2), DRD2 (gene 1813) (UniProt P14416). As to the kind of experiment: NVS_GPCR_hDRD2s: NovaScreen (NVS) G Protein-Coupled Receptor Assay for human Dopamine Receptor D2 (DRD2) (AID 2283266). In short, it runs like this:
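Radioligand displacement used human DRD2 membranes extracted from CHO cells and was read by filter-based scintillation counting after 1.5 hours. Primary screening was in duplicate at 25 uM. Loss of signal versus DMSO was fitted, with concentration series in follow-up.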
As to `NC(=O)N(O)[C@@H]1C=C[C@H](Oc2cccc(Oc3ccc(F)cc3)c2)C1`, the compound was classed as inactive.

On to `CCC(=C(c1ccc(O)cc1)c1ccc(OCCN(C)C)cc1)c1ccccc1`, for which the AC50 was 0.647 µM (active).

In the case of `CC(=O)NC1(c2cccc(F)c2)CCN(CC[C@@]2(c3ccc(Cl)c(Cl)c3)CN(c3ccccc3)C(=O)CO2)CC1`, the AC50 is 11 µM (active).

For `COc1ccc([N+](=O)[O-])cc1N`, the AC50 was 7.93 µM (active).

With `CCN(CC)CCNc1ccc(CNC=O)c2sc3ccc(OC)cc3c(=O)c12`, the AC50 is 18.8 µM (active).

`CCCOc1sc(C(=O)N2CCC(c3cc(CN)ccc3F)CC2)c(C)c1Br`: the AC50 was 9.42 µM (active).

For `CCCCCCCCCCCCc1ccccc1S(=O)(=O)O`, the AC50 was 18.5 µM (active).

Consider `CC[C@H](c1ccc(O)cc1)[C@@H](CC)c1ccc(O)cc1`, for which the AC50 is 6.99 µM (active).

A further experiment has as its target human Histamine 1 Receptor (H1), HRH1 (gene 3269) (UniProt P35367). As to the kind of experiment: NVS_GPCR_hH1: NovaScreen (NVS) G Protein-Coupled Receptor Assay for human Histamine 1 Receptor (H1) (AID 2283268). Here is the method: (§1) NVS_GPCR_hH1 is a biochemical, single-readout assay that uses extracted gene-proteins in a cell-free assay. Measurements were taken 1 hour after chemical dosing in a 96-well plate.NVS_GPCR_hH1 is one of one assay component(s) measured or calculated from the NVS_GPCR_hH1 assay. It is designed to make measurements of radioligand binding, a form of binding reporter, as detected with scintillation counting signals by Filter-based radiodetection technology.Data from the assay component NVS_GPCR_hH1 was analyzed into 1 assay endpoint. This assay endpoint, NVS_GPCR_hH1, was analyzed in the positive analysis fitting direction relative to DMSO as the negative control and baseline of activity. Using a type of binding reporter, loss-of-signal activity can be used to understand changes in the binding as they relate to the gene HRH1. Furthermore, this assay endpoint can be referred to as a primary readout, because the performed assay has only produced 1 assay endpoint. To generalize the intended target to other relatable targets, this assay endpoint is annotated to the gpcr intended target family, where the subfamily is rhodopsin-like receptor.
(§2) Binding assays used specific radioligands (tritiated, iodinated) with non-radioactive competitive displacement ligands in agonist or antagonist protocols (as indicated) and various reference compounds and inhibitors to titrate specific binding to receptors and transporters. Most enzyme assays (CYPs, kinases, phosphatases, proteases, HDACs) used recombinant protein and specific substrates (fluorescence mostly, some colorimetric and radioactive) and inhibitors, followed by a biochemical separation of substrate and product. All assays for the biochemical HTS were initially run in duplicate at a single concentration (10 uM for CYP450 assays and 25 uM for all others). […] Each assay was run with positive and negative controls, and concurrent controls on every plate. The follow-up (secondary) screen tested active chemical-pairs in concentration series, as well as a few additional assays not tested in the primary screen, some selected negative inactives, and several cases re-run in the concentration series for confirmatory purposes.
As for `CCN(CC)CCNc1ccc(CNC=O)c2sc3ccc(OC)cc3c(=O)c12`, the AC50 is 7.5 µM (active).

Regarding `Cc1oc(-c2ccccc2)nc1CCOc1ccc(C[C@H](Nc2ccccc2C(=O)c2ccccc2)C(=O)O)cc1`, the AC50 is 35.5 µM (active).

Take `CCCOc1sc(C(=O)N2CCC(c3cc(CN)ccc3F)CC2)c(C)c1Br`: the AC50 was 18.2 µM (active).

As for `CCCCCCCCCCCCc1ccccc1S(=O)(=O)O`, the AC50 was 25.2 µM (active).

A further experiment concerns the target D(1A) dopamine receptor (Homo sapiens) (UniProt P21728). The experiment in a line: NVS_GPCR_hDRD1: NovaScreen (NVS) G Protein-Coupled Receptor Assay for human Dopamine Receptor D1 (DRD1) (AID 2283269). Here is the method:
as §1, with “NVS_GPCR_hDRD1” for “NVS_GPCR_hH1”, “gene-proteins from HEK293” for “gene-proteins”, “plate.NVS_GPCR_hDRD1” for “plate.NVS_GPCR_hH1”, “NVS_GPCR_hDRD1,” for “NVS_GPCR_hH1,”, “DRD1.” for “HRH1.”
as §2
For `NC(=O)N(O)[C@@H]1C=C[C@H](Oc2cccc(Oc3ccc(F)cc3)c2)C1`, the AC50 is 25 µM (active).

`CCC(=C(c1ccc(O)cc1)c1ccc(OCCN(C)C)cc1)c1ccccc1`: the AC50 is 1.71 µM (active).

Regarding `CC(=O)NC1(c2cccc(F)c2)CCN(CC[C@@]2(c3ccc(Cl)c(Cl)c3)CN(c3ccccc3)C(=O)CO2)CC1`, the AC50 is 14.8 µM (active).

In the case of `CCCCCCCCCCCCCC[N+](C)(C)C`, the AC50 is 4.57 µM (active).

Regarding `CCN(CC)CCNc1ccc(CNC=O)c2sc3ccc(OC)cc3c(=O)c12`, the AC50 is 7.31 µM (active).

`Cc1oc(-c2ccccc2)nc1CCOc1ccc(C[C@H](Nc2ccccc2C(=O)c2ccccc2)C(=O)O)cc1`: the AC50 is 12.1 µM (active).

Turning to `NC(=O)N1C(=O)C(C(=O)c2cc(Cl)cs2)c2cc(F)c(Cl)cc21` (stereo not drawn), the call was inactive.

With `CCCOc1sc(C(=O)N2CCC(c3cc(CN)ccc3F)CC2)c(C)c1Br`, the AC50 is 3.56 µM (active).

As to `CCCCCCCCCCCCc1ccccc1S(=O)(=O)O`, the AC50 is 6.99 µM (active).

Another experiment concerns the target Muscarinic acetylcholine receptor M1 (Homo sapiens) (UniProt P11229). The experiment in a line: NVS_GPCR_hM1: NovaScreen (NVS) G Protein-Coupled Receptor Assay for human Muscarinic, M1 Receptor (AID 2283270). The essentials: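 Cell-free radioligand displacement using membrane protein extracted from CHO cells, read by filter-based scintillation counting 1 h after dosing. Loss of bound signal fitted versus DMSO; primary screen single concentration 25 uM in duplicate, actives followed by concentration series.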
As for `CCN(CC)CCNc1ccc(CNC=O)c2sc3ccc(OC)cc3c(=O)c12`, the AC50 is 4.7 µM (active).

In the case of `Cc1oc(-c2ccccc2)nc1CCOc1ccc(C[C@H](Nc2ccccc2C(=O)c2ccccc2)C(=O)O)cc1`, the compound was classed as inactive.

`CCCOc1sc(C(=O)N2CCC(c3cc(CN)ccc3F)CC2)c(C)c1Br`: the AC50 was 8.67 µM (active).

In the case of `CCCCCCCCCCCCc1ccccc1S(=O)(=O)O`, the AC50 was 18.4 µM (active).

For the compound `CCCCCCCC(=O)O`, the result was inactive.

The next experiment has as its target Muscarinic acetylcholine receptor M3 (Homo sapiens) (UniProt P20309). The experiment in a line: NVS_GPCR_hM3: NovaScreen (NVS) G Protein-Coupled Receptor Assay for human Muscarinic, M3 Receptor (AID 2283272). The essentials:
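Radioligand displacement binding on human M3 receptor in CHO-derived membranes, 1 h incubation, filter-based scintillation counting. Primary screen in duplicate at 25 uM; actives followed up in concentration series; loss of signal versus DMSO.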
In the case of `NC(=O)N(O)[C@@H]1C=C[C@H](Oc2cccc(Oc3ccc(F)cc3)c2)C1`, the compound was called inactive.

Consider `CCN(CC)CCNc1ccc(CNC=O)c2sc3ccc(OC)cc3c(=O)c12`, for which the AC50 was 8.94 µM (active).

`CCCOc1sc(C(=O)N2CCC(c3cc(CN)ccc3F)CC2)c(C)c1Br`: the AC50 is 11.3 µM (active).

Turning to `CCCCCCCCCCCCc1ccccc1S(=O)(=O)O`, the AC50 was 41 µM (active).

As for `CCCCCCCC(=O)O`, the compound was called inactive.

For orientation: AC50 means the midpoint of the concentration-response curve, whichever way the signal moves.
